Assay outcomes (PubChem BioAssay)
rCAG RNA binder: binders of r(CAG) RNA repeats, primary screen, biochemical, fluorescence | r(CAG) RNA repeat, TO-PRO-1 dye displacement fluorescence | inhibition, % at 3 µM | 370,000 compounds, 1.3% hits;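 active = inhibition above the plate cutoff, the mean of all test compounds on that plate plus 3 SD, cut at about 35% in these data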;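 also: higher means more dye released from RNA so lower well fluorescence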
ADAM10 inh: human ADAM10 inhibitors, primary screen, biochemical, QFRET, HTS; AID 720582, 2013; 370,000 compounds, 0.62% hits; recombinant ADAM10, EDANS/DABCYL FRET peptide cleavage, 3 h; Disintegrin and metalloproteinase domain-containing protein 10 (Homo sapiens), O14672; inhibition, % at 7 µM;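 active = inhibition above a per-campaign cutoff equal to the mean of compounds falling between control-based bounds plus 3 SD, cut at about 20% in these data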
proKLK7 act: proKLK7 zymogen activators, primary screen, biochemical, fluorescence intensity | purified proKLK7, EDANS-DABCYL substrate fluorescence; 100% is mature enzyme control, 0% vehicle | Kallikrein-7 (Homo sapiens), P49862 | 370,000 compounds, 0.9% hits | activation, % at 7 µM | AID 652039, 2013;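 active = activation above the mean of all tested compounds plus 3 SD, computed per campaign excluding outliers beyond control limits, cut at about 13% in these data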
Target sequence (P49862 whole entry, looked up): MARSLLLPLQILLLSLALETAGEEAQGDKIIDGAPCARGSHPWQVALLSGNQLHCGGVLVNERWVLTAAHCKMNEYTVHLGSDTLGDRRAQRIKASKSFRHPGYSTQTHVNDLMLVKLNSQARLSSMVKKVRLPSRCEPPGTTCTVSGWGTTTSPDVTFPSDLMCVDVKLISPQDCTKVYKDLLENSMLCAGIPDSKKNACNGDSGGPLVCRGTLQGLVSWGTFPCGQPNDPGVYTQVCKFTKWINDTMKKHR
GRIN3A LBD mod: binders of NR3A ligand-binding domain, primary screen, biophysical, differential scanning fluorimetry, uHTS; Glutamate receptor ionotropic, NMDA 3A (GRIN3A) ligand-binding domain; NR3A LBD differential scanning fluorimetry, Tm shift; 0% = protein alone, 100% = glycine-bound protein; Tm shift relative to glycine control, % at 25 µM; 340,000 compounds, 2.5% hits;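 active = melting temperature shift of at least 10% of the positive control shift, at one fixed dose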
ADAM17 inh: ADAM17 inhibitors, primary screen, biochemical, QFRET; Disintegrin and metalloproteinase domain-containing protein 17 (Homo sapiens), P78536; recombinant ADAM17, EDANS/DABCYL FRET peptide cleavage; inhibition, % at 6.95 µM; 370,000 compounds, 0.83% hits;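 active = inhibition above the mean of compounds lying between control limits plus 3 SD, set per campaign, cut at about 8.5% in these data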
AHR act: AHR activators, primary screen, cell-based, luminescence, luciferase reporter, human; AID 2796, 2010; activation, % at 5 µM; AHR-responsive luciferase reporter cells; 320,000 compounds, 2.5% hits; Aryl hydrocarbon receptor (Homo sapiens), P35869; in the data active = activation above about 47%
KLK7 act conf: proKLK7 zymogen activators, confirmation, biochemical, fluorescence intensity, triplicate; shares compounds with proKLK7 act; purified proKLK7, EDANS-DABCYL substrate fluorescence; scaled: vehicle 0, mature enzyme 100; activation, % at 7 µM; 3,200 compounds, 68% hits;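 active = activation, as change over the incubation, above the mean of all tested compounds plus 3 SD, cut at about 13% in these data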
EDANS interfere: EDANS-DABCYL substrate optical interference, artefact control for kallikrein-7 zymogen activator project, biochemical, fluorescence intensity, high throughput | shares compounds with proKLK7 act | no enzyme, 4 h; solvent 0%, active enzyme control 100% | activation, % at 7 µM | 3,200 compounds, 80% hits | AID 686952, 2013;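 active = activation above the all-compound mean plus 3 SD, ignoring values outside control-based bounds, cut at about 4.8% in these data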;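 also: value is the 4 h activation minus the activation read at time zero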
K7 EDANS ctr: optically interferes with EDANS-DABCYL fluorescence, kallikrein-7 activator counter-screen | shares compounds with proKLK7 act | EDANS-DABCYL peptide fluorescence interference, no enzyme | EC50, µM | 250 compounds, 20% hits;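 active = compounds that raise the fluorescence signal in this interference counterscreen, with EC50 at or below 10 µM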;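 also: intact quenched peptide substrate alone read at 355 nm excitation and 520 nm emission; signal is fluorescence gain from T0 to T4 after four hours at room temperature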
A number is an active result; . = inactive; / = no result given. This is a sample that favours compounds with a hit; in the whole collection about 7% have one here.

SMILES | rCAG RNA binder | ADAM10 inh | proKLK7 act | GRIN3A LBD mod | ADAM17 inh | AHR act | KLK7 act conf | EDANS interfere | others
Cc1cccc(-c2cc(N3CCCN(C)CC3)n3nccc3n2)c1 | . | . | 29 | / | . | / | . | .
COc1ccc2c(c1)c1ncn(CCN3CCCCC3)c(=O)c1n2C | . | . | 17 | . | . | . | . | .
COCCn1c(N)c(C(=O)NCc2cccs2)c2nc3ccccc3nc21 | . | . | . | . | . | . | / | /
CC(C)=C(C#N)c1nc2ccccc2s1 | . | . | . | . | . | . | / | /
COC[C@@H](OC(C)=O)[C@H]1OCc2ccccc2[C@@H]1/C=C/c1ccccc1 | . | . | . | / | . | / | / | /
COC(=O)[C@]12C[C@H](CC(=O)N3CCOCC3)C(=O)N(CCc3ccc(OC)c(OC)c3)C1=C[C@H](C1CCCC1)O[C@@H]2C | . | . | . | / | . | / | / | /
CC(=O)Nc1cccc(C(=O)OC(C(=O)c2ccc(C)c(C)c2)c2ccccc2)c1 (centres undefined) | . | . | . | . | . | . | / | /
COCC(=O)N1CC[C@H]2[C@@H]1c1cc(-c3cccc(OC)c3)ccc1N(C)[C@H]2CO | . | . | . | / | . | / | / | /
CCC[n+]1c2ccccc2cc2ccccc21 | . | . | 77 | . | . | . | 73 | 81
CCCCNc1nccnc1-c1cccc(C=O)c1 | . | . | 212 | / | . | / | 299 | 289
C=CS(=O)(=O)c1c2cc(OC)ccc2nc2ccc(OC)cc12 | . | . | 22 | . | . | / | . | .
CCOC(=O)C1CCN(C(=O)COC(=O)/C=C/c2ccccc2)CC1 | . | . | . | . | . | . | / | /
CCOP(=O)(OCC)c1nc(-c2cccc3ccccc23)oc1N1CCOCC1 | . | . | 63 | . | . | . | 63 | 58
COc1ccc(OC)c(/C=N/NC(=O)CCc2c(C)n[nH]c2C)c1 | . | . | 17 | . | . | . | 32 | 35
CNc1cncc(-c2ccc(OCCCN(C)C)nc2)n1 | . | . | 51 | / | . | / | 59 | 72
O=C(CSC1=NC(=O)C(c2ccccc2)C(=O)N1)Nc1cccc(Cl)c1 (centres undefined) | . | . | . | . | . | . | / | /
Cc1cccn2c(=O)c3cc(C(=O)NCc4ccccc4)c(=N)n(CCCN4CCOCC4)c3nc12 | . | . | 18 | . | . | / | . | .
c1ccc(-c2nccc3ccccc23)cc1 | . | . | . | . | . | . | / | /
COc1cc(/C=N/NC(=O)c2nnn(-c3nonc3N)c2C)ccc1OCc1ccc(Cl)cc1 | . | . | . | / | . | / | / | /
CC(C)c1cc(Cn2c3ccccc3c(=O)n2C(C)Cn2cc(-c3ccccc3)nn2)on1 (centres undefined) | . | . | . | / | . | / | / | /
COc1ccc(C=NNc2ccc([N+](=O)[O-])cn2)cc1 | . | . | . | . | . | / | / | /
O=C(c1cc2c(=O)n3ccccc3nc2s1)N1CCN(Cc2ccccc2)CC1 | . | . | 25 | . | . | . | . | .
Cc1ccc(C(=O)NC2CCCCN(Cc3ccc(Cl)cc3)C2=O)c(C)c1 (centres undefined) | . | . | . | / | . | / | / | /
C[C@H](O)[C@@H]1C(=O)N2CCc3c([nH]c4ccccc34)[C@@H]2C[C@@H]1N(C)C(=O)c1cc(Cl)cc(Cl)c1 | . | . | 47 | / | . | / | 15 | 12 | K7 EDANS ctr=.
CCOC(=O)NN1C(=O)c2ccccc2NC1c1ccccn1 (centres undefined) | . | . | . | . | . | . | / | /
SMILES | rCAG RNA binder | ADAM10 inh | proKLK7 act | GRIN3A LBD mod | ADAM17 inh | AHR act | KLK7 act conf | EDANS interfere | others
C[C@H](O)[C@@H]1C(=O)N2CCc3c([nH]c4ccccc34)[C@@H]2C[C@@H]1N(C)C(=O)Nc1cccc2ccccc12 | . | . | . | / | . | / | / | /
COc1cccc(Nc2ccc(C(=O)O)cc2N)c1 | . | . | 30 | . | . | . | . | .
COc1ccc(OC)c(/C=N/NC(=O)c2cc[n+](CC(=O)c3ccccc3)cc2)c1 | . | . | 31 | . | . | . | 63 | 65
CCCC[C@H]1C2CC(OC(=O)Nc3cc(C)cc(C)c3)C(C2)[C@H]2CCCCN21 (some centres undefined) | . | . | . | / | . | / | / | /
CCN(CC)c1ccc2c(C)c(CO)c(=O)oc2c1 | . | . | 50 | . | . | . | 51 | 36 | K7 EDANS ctr=.
CCCCN(CC)CCNC(=O)c1cc2c(=O)n(C)c3ccccc3c2s1 | . | . | 19 | . | . | . | . | .
C/C(=N\NC(=O)Cc1ccc(Cl)cc1)c1ccccc1O | . | . | . | . | . | . | / | /
COc1ccc2cc(C(=O)C3CCCN(Cc4cccc(C)n4)C3)ccc2c1 (centres undefined) | . | . | 45 | . | . | . | . | .
COCCNC(=O)/C(C#N)=C/c1c(N2CCN(c3ccc(OC)cc3)CC2)nc2c(C)cccn2c1=O | . | . | 15 | . | . | . | 14 | 11 | K7 EDANS ctr=.
COc1ccc(-c2cc(-c3ccccc3)nc3ncnn23)cc1 | . | . | 15 | . | . | . | . | .
O=C(N/N=C\c1ccc(COc2ccc([N+](=O)[O-])cc2)o1)c1ccc(Cl)cc1 | . | . | . | . | . | . | / | /
Cc1ccc(-n2[nH]c(C)c(/C=N/c3ccccn3)c2=O)cc1 | . | . | . | . | . | . | / | /
OC(c1ccccc1)(c1ccccc1)C1CCN(CCCOc2cccc(Cl)c2)CC1 | . | . | . | / | . | / | / | /
Cc1cccc(NC(=S)N(Cc2cccc(Br)c2)CC2CCC(C(=O)O)CC2)c1 (centres undefined) | . | . | . | . | . | . | / | /
O=C(CSc1ccc(-c2ccccn2)nn1)Nc1ccc(F)cc1F | . | . | . | . | . | . | / | /
COc1ccc(OC)c(/C=N/NC(=O)C(=O)N2CCCC2)c1 | . | . | 59 | . | . | . | 48 | 46
CCNC(=S)NNC(=O)c1cc(Br)cs1 | . | . | 13 | . | . | . | . | 6.5
Cc1ccc(-c2nc3ncccn3c2NC(=O)Nc2ccc(F)cc2)cc1 | . | . | 12.6 | / | . | / | . | .
